Test results: PubChem BioAssay (EPA / NIEHS)
Records with an inconclusive call do not appear. Activity calls are given as the source filed them. Rule for the calls: active = hit-call score of the fitted dose curve at least 0.9, where 1 is the maximum; inconclusive = response in the unintended direction; inactive = score below 0.9.

molecular target: human Peroxisome Proliferator-activated Receptor alpha (PPARa), PPARA (gene 5465) (UniProt Q07869); assay: ATG_PPARa_TRANS: Attagene TRANS-FACTORIAL HepG2 Assay for human Peroxisome Proliferator-activated Receptor alpha (PPARa) (AID 2283001);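 for AC50: potency for gain of reporter signal over DMSO so agonist or activator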
Sequence (Q07869 whole entry, looked up): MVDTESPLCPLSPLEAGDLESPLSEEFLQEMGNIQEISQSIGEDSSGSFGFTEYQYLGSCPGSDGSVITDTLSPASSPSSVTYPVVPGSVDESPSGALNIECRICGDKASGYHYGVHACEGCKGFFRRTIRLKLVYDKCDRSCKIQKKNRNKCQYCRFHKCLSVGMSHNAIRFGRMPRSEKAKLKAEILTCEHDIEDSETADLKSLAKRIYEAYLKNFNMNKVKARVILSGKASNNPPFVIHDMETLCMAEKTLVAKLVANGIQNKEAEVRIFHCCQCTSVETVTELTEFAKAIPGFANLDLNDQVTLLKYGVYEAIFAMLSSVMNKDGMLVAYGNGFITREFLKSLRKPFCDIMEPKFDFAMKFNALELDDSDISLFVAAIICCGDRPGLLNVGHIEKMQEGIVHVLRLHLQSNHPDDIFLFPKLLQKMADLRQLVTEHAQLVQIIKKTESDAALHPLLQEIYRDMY
Description: ATG_TRANS is a cell-based, multiplexed-readout assay that uses HepG2, a human liver cell line, with measurements taken at 24 hours after chemical dosing in a 24-well plate.ATG_PPARa_TRANS is one of 30 assay component(s) measured or calculated from the ATG_TRANS assay. It is designed to make measurements of mRNA induction, a form of inducible reporter, as detected with fluorescence intensity signals by Reverse transcription polymerase chain reaction (RT-PCR) and Capillary electrophoresis technology.Data from the assay component ATG_PPARa_TRANS was analyzed into 1 assay endpoint. This assay endpoint, ATG_PPARa_TRANS, was analyzed in the positive analysis fitting direction relative to DMSO as the negative control and baseline of activity. Using a type of inducible reporter, measures of mRNA for gain-of-signal activity can be used to understand the reporter gene at the transcription factor-level as they relate to the gene PPARA. Furthermore, this assay endpoint can be referred to as a primary readout, because this assay has produced multiple assay endpoints where this one serves a reporter gene function. To generalize the intended target to other relatable targets, this assay endpoint is annotated to the nuclear receptor intended target family, where the subfamily is non-steroidal.
Human liver HepG2 cells are transiently transfected with multiple reporter transcription units (MRTUs) in 6-well plates using FuGene 6 reagent (Roche; 3 ml FuGene/1 mg DNA). The MRTU constructs are regulated by a cis-regulating element (promoter). […] A major difference between the CIS and TRANS system is that in CIS activities of endogenous TFs are measured, whereas the TRANS assay evaluates changes in activities of exogenous, chimeric NR-Gal4 proteins. […] At the end of 24 hour incubation, total RNA was isolated using TriZol reagent (Invitrogen). The isolated RNA is then reverse-transcribed using oligo(dT) primer and Mo-MLV reverse transcriptase (Invitrogen) with DNAse I (Ambion) treatment for 30 min. The one-tenth of the produced cDNA was amplified by PCR using Taq DNA polymerase (Invitrogen) and two reporter sequence-specific primers. The PCR products were fluorescently labeled by primer extension with 6-arboxyfluorescein (6-FAM) 5'-labeled reporter sequence-specific primer (2 min at 95 C, 20 s at 68 C and 10 min at 72 C) and these products were digested with 5U of HpaI (New England Biolabs) for 2h at 37 C. The fragments were purified using Qiaquick PCR columns (Qiagen), analyzed on an ABI 3130xL genetic analyzer (Applied Biosystems) with peak positions identified by using a set of X-rhodamine (ROX)-labeled MapMarker1000 molecular weight standards (BioVentures). The raw capillary electrophoresis data was processed using Attagraph software (Attagene).

SMILES	outcome	AC50
CCOC(=O)CCCCCCCCC(=O)OCC	inactive	–
c1coc(CNc2ncnc3nc[nH]c23)c1	inactive	–
O=C1OC2(c3ccc(O)cc3Oc3cc(O)ccc32)c2ccccc21	inactive	–
Cc1ccccc1S	inactive	–
CCCCCCCCSCc1cc(C)c(O)c(CSCCCCCCCC)c1	inactive	–
CC(C)(C)C1CCC(O)CC1 (stereo not given)	inactive	–
CCCC(O)C(CC)CO (stereo not given)	inactive	–
CCCCN(CCO)CCO	inactive	–
COc1ccccc1NC(=O)CC(C)=O	inactive	–
C=C(C)C(=O)OCCN(C)C	inactive	–
N#CCCNCCC#N	inactive	–
CCCCCCCCCC(=O)OCC	–	64.9 µM (active)
CCC(C)COC(=O)CC(C)C (stereo not given)	inactive	–
[O-]/[N+](=N\O)c1ccccc1	inactive	–
CC(=O)Oc1c(C)c(C)c2c(c1C)CC[C@@](C)(CCC[C@H](C)CCC[C@H](C)CCCC(C)C)O2	inactive	–
C[C@]12CC[C@@H]3c4ccc(O)cc4CC[C@H]3[C@@H]1CC[C@@H]2O	inactive	–
CCCC[N+](C)(CCCC)CCCC	inactive	–
CCCCOCCOCCOCCO	inactive	–
CCOC(=O)C(=O)OCC	inactive	–
CC/C=C\CCOC(C)OCC (stereo not given)	inactive	–

SMILES	outcome	AC50
CC(=O)c1cccnc1	inactive	–
O=S1(=O)CC=CC1	inactive	–
CCCc1ccc(O)cc1	inactive	–
CCCCCCCCCCO[C@@H]1O[C@H](CO)[C@@H](O)[C@H](O)[C@H]1O	inactive	–
C=CC(=O)OCCCCCC	inactive	–
O=C(O)c1cc2ccccc2cc1O	inactive	–
CC(C)(C)c1cccc(O)c1	inactive	–
CN(C)c1ccc(C=O)cc1	inactive	–
C=CC(C)(CCC=C(C)C)OC(=O)CC (stereo not given)	inactive	–
c1ccc2scnc2c1	inactive	–
COC(=O)c1cccc(C(=O)OC)c1	inactive	–
CC(C)(C)c1ccc(S)cc1	inactive	–
CCCCCCCCOC(=O)c1ccc(O)cc1	inactive	–
C=C(C)C(=O)OCCC[Si](OC)(OC)OC	inactive	–
C=CC(=O)OCC(CO)(COC(=O)C=C)COC(=O)C=C	inactive	–
CC1=CCC(C(C)(C)O)CC1 (stereo not given)	inactive	–
O=c1cc[nH]cc1	inactive	–
CC1=CC(C)C(C=O)C(C)C1 (stereo not given) (tested in a mixture with another compound)	inactive	–
CN(C)CCC=C1c2ccccc2CCc2ccccc21	inactive	–
CCC(=O)OC/C=C(\C)CCC=C(C)C	inactive	–
